Source: PubChem (National Center for Advancing Translational Sciences (NCATS))
Sampled rows, rich in hits. Any-hit rate of the full collection: about 7.5%.
NPC1 promoter act = qHTS Assay for NPC1 Promoter Activators; Huh7 NPC1 promoter luciferase reporter, 24 h; Potency, µM (series often up to 9.22 µM), for inactives: at the highest dose activation, hits mostly activators; hit rate 2.4% among 320,000; AID 485313, 2010; further: % of control where 0% means no effect; nearly all actives have a fitted effect of over 60% in size
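Quantitative HTS used a cell-based reporter: Huh7 cells stably bearing the NPC1 promoter upstream of luciferase were treated with compounds for 24 h, and promoter activation was read as luminescence.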
Rab9 prom act = qHTS Assay for Rab9 Promoter Activators | Huh7 Rab9 promoter-luciferase reporter, luminescence, 24 h | Potency, µM (titrated, usually from 9.22 µM), without a hit: top-dose activation, negative = inhibition, usual class: activators | hit rate 2.8% among 320,000 | AID 485297, 2010; further: % of control where 0% means no effect; nearly all actives have a fitted effect of over 60% in size
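Promoter activation is measured as luciferase luminescence in Huh7 cells stably transfected with a Rab9 promoter–luciferase construct, following 24 h compound exposure at 37 °C and 10 min reagent incubation at ambient temperature.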
SMN2 splice up = qHTS Assay for Enhancers of SMN2 Splice Variant Expression. HEK293 SMN2-luciferase splicing reporter, luminescence, 30-36 h. Potency, µM (top dose mostly 46.1 µM), for the others: at the top dose activity change, positive = activation, most hits filed as activators. hit rate 2.8% among 210,000. AID 1458, 2008; further: % of control where 0% means no effect; nearly all actives have a fitted effect of over 55% in size
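qHTS luciferase splicing reporter: luminescence rises when SMN2 exon 7 is included in transfected HEK293 cells. Compound exposure lasted 30-36 h at 37C, with 4.5 mM final sodium butyrate as control, followed by a ONE-Glo read.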
ELG1 genotox = qHTS screen for small molecules that induce genotoxicity in human embryonic kidney (HEK293T) cells expressing luciferase-tagged ELG1 | HEK293T ELG1-luciferase reporter, luminescence, 16 h | Potency, µM (doses to about 46 µM), inactives show at the top dose activity change, positive = activation, most hits filed as activators | hit rate 1.3% among 330,000 | AID 504466, 2011; further: % of control where 0% means no effect; nearly all actives have a fitted effect of over 60% in size
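Quantitative HTS format in 1536-well plates. HEK293T ELG1-luciferase reporter cells receive test compound and are incubated 16 hr at 37 °C, 5% CO2; ONE-Glo added, 30 min room temperature, then luminescence read.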
FLuc counter = qHTS profiling assay for firefly luciferase inhibitor/activator using purifed enzyme and Km concentrations of substrates (counterscreen for miR-21 project) | Luciferin 4-monooxygenase (Photinus pyralis), P08659 | Potency, µM (series often up to 57.5 µM), for the others: top-dose activity change, negative = inhibition, usual class: inhibitors | hit rate 6.9% among 360,000 | purified FLuc, Km substrates, luminescence inhibition;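 further: plate controls were vehicle for no effect and reference inhibitor for full effect; nearly all actives have a fitted effect of over 55% in size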
Target sequence (P08659 whole entry, looked up): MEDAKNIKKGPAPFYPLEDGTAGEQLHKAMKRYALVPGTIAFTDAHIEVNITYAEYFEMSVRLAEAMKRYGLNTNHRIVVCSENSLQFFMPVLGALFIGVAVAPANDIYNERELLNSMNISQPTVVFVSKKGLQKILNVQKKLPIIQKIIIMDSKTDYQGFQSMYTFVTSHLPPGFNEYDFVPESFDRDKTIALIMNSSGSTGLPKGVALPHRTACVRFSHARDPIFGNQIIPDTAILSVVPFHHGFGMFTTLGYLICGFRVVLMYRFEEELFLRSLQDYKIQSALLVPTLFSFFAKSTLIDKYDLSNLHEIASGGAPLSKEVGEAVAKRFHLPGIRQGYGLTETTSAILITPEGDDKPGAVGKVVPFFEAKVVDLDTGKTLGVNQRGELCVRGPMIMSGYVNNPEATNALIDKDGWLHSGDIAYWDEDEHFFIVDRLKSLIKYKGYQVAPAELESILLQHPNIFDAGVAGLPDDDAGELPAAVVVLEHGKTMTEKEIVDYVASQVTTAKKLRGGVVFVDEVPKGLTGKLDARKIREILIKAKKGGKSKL
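Biochemical qHTS of compounds, final roughly 60 µM downward over six points, against 10 nM purified firefly luciferase using Km concentrations of substrates (10 uM D-luciferin, 10 uM ATP) in Tris acetate pH 7.5 buffer; luminescence output.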
KinaseGlo FLuc = Counterscreen for Luciferase (Kinase-Glo TM) Inhibition; Kinase-Glo luciferase, ATP luminescence, 8 min; Potency, µM (top dose mostly 38.3 µM), for the others: top-dose activity change, negative = inhibition, actives largely listed as inhibitors; hit rate 0.28% among 200,000; AID 1379, 2008; further: on the % scale 0 is the no-effect control and ±100 the full control effect; nearly all actives have a fitted effect of over 60% in size
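Luminescence was the read-out, taken after 8-minute incubation at ambient temperature. Luciferase turned over luciferin with 10 uM ATP in imidazole pH 7.2 buffer containing KCl, MgCl2, Tween 20 and BSA.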
* marks the source's active call; other numbers are inactive results; ? = inconclusive; . = not tested or not shown; [ ] = dose if it differs, or a comment. The call rests on the fitted dose curve; in most records, active means well fitted curve in the direction sought with a large enough effect; inconclusive means small, poorly fitted or top-dose-only effect, or another doubt; inactive means no such curve, though single readings can be large; an effect the other way counts as inactive or inconclusive. Potency means the concentration at half of the fitted maximal effect.

SMILES	NPC1 promoter act	Rab9 prom act	SMN2 splice up	ELG1 genotox	FLuc counter	KinaseGlo FLuc
CC1CCCCN1C(=O)C1CC(c2ccc(F)cc2)=NO1 (stereo not given)	?	2µM*	.	17.9%	21.3µM*	.
COC(=O)c1nc(-c2ccc(C)cc2)oc1N(C)C	10.8%	9.7%	0.7%	11.7%	19µM*	-12.4%
COc1cc2c(cc1NC(=O)C(C)OC(=O)C1CC(=O)N(Cc3ccco3)C1)oc1ccccc12 (stereo not given)	?	?	23.5%	20.6µM*	?	2.1%
CC1=C(C(=O)Nc2ccc(F)cc2F)C2(CCN(C(C)C)CC2)OC1=O	.	.	.	.	2.5%	.
Cn1c(SCc2nc3ccccc3s2)nnc1-c1cccs1	18.4%	5.7%	-12.0%	?	?	-11.1%
COc1cccc(NC(=O)C2CCN(S(=O)(=O)c3cccc4nonc34)CC2)c1	.	.	-7.7%	.	2.0%	.
Cc1cc(NC(=O)Nc2cccc([N+](=O)[O-])c2)no1	11.2%	9.9%	-1.3%	-4.0%	-9.4%	-2.3%
Cc1ccccc1Cn1cc(CCC(=O)NC(C)c2ccccc2)c2ccccc21 (stereo not given)	.	.	.	.	6.3%	.
CCN(C(=O)c1cc2c(s1)-c1c(C)cccc1OC2)c1cc(C)ccc1C	.	.	-3.9%	.	-10.7%	.
CC(C)c1ccc(N2C(=O)CSC23C(=O)N(Cc2ccccc2F)c2ccccc23)cc1 (stereo not given)	.	.	.	.	3.3%	.
Clc1ccc(C2=NN=C3COc4ccccc4N3C2)cc1	-0.5%	-2.6%	-19.8%	-4.1%	-17.7%	0.7%
CCC(NC(=O)c1cc(COc2c(F)cccc2F)on1)c1ccncc1 (stereo not given)	8.7%	-0.7%	.	-3.2%	-3.5%	.
COc1cccc(C(=O)Nc2ccc(NC(=O)C3CC3)cn2)c1	2µM*	3.16µM*	42.7%	?	7.57µM*	?
O=C(c1ccc(F)cc1)c1ccc(N2CCCC2)cc1	?	?	.	14.1µM*	12µM*	-5.9%
O=C(Nc1nc(-c2ccc3c(c2)OCO3)cs1)C1CC1	?	3.55µM*	11.2µM*	16.4µM*	12µM*	1.2%
CCOC(=O)C1CCN(C(=O)C2CCN(c3nnc(-n4cccc4)s3)CC2)CC1	-0.1%	-1.2%	.	0.7%[9.26 µM]	-7.9%	.
O=C(CC(Nc1ccc(F)cc1)C(=O)OCC(=O)c1cccs1)c1ccccc1 (stereo not given)	?	4.47µM*	?	?	?	1.0%
Cc1cc(C)c(-c2nc3ccccc3s2)[nH]1	3.6%	9.3%	.	?	4.78µM*	.
CCCCN(CCCNC(=O)CN1N=C(c2ccc(C)cc2)CCC1=O)c1ccccc1	.	.	.	.	-12.5%	.
Cn1c(=N)n(CC(=O)O)c2ccccc21	-3.4%	-2.3%	18.2%	-0.3%	0.2%	-2.5%
O=C(c1cc(-c2ccc(Br)cc2)on1)N1CCCC1	0.631µM*	0.501µM*	.	2.06µM*	1.51µM*	.
O=C(CNC(=O)c1ccccc1F)OCCCOC(=O)CNC(=O)c1ccccc1F	-1.0%	10.8%	.	0.0%	-1.8%	.
CCc1nn2c(=O)cc(COC(=O)c3ccccc3NC(=O)COc3ccccc3C)nc2s1	.	.	.	.	2.8%	.
COc1ccc2nc(Nc3nc(C)c(C(C)=O)s3)sc2c1	2.82µM*	2.51µM*	17.4%	?	4.78µM*	-1.8%
O=C(Nc1cccc(Cl)c1)NC1CC2CCC(C1)N2Cc1ccco1 (stereo not given)	0.2%	11.3%	5.2%	-0.5%	-1.9%	0.4%
SMILES	NPC1 promoter act	Rab9 prom act	SMN2 splice up	ELG1 genotox	FLuc counter	KinaseGlo FLuc
CCc1ccc(NC(=O)c2cnn3ccccc23)cc1	0.316µM*	0.112µM*	1.78µM*	0.184µM*	0.338µM*	-18.4%
Cc1cccc(C(=O)Nc2cccc(C(=O)N/N=C/c3ccc4c(c3)OCO4)c2)c1	29.3%	27.5%	.	9.1%	1.9µM*	.
COc1ccc(NC(=O)c2[nH]nc3c2CSc2ccccc2-3)c(OC)c1	.	.	.	.	-0.9%	.
Cc1cccc(N(CC(=O)NCCc2ccccc2)C(=O)c2csnn2)c1	-0.8%	-4.3%	.	-10.0%	2.1%	.
Cn1c(=O)c2c(nc(Oc3ccccc3Cl)n2Cc2ccc(C#N)cc2)n(C)c1=O	.	.	-7.2%	.	-5.6%	.
Cc1ccc2nc(-c3ccc4c(c3)OCCO4)cn2c1	-32.0%	-36.7%	.	?	0.0675µM*	.
COc1ccc(CNC(=O)CC(C)n2nc(C)cc2C)cc1 (stereo not given)	.	.	.	.	0.2%	.
Cc1cccc(Nc2nc(-c3ccccc3)c3cc(C)ccc3n2)c1	.	.	6.2%	.	1.6%	.
O=C(CCCOc1ccccc1)N1CCN(S(=O)(=O)c2ccccc2)CC1	-1.6%	16.3%	.	-0.5%	.	.
CCN=C1NN=C(c2cc(C)n(CCc3ccccc3)c2C)CS1	3.3%	-0.9%	-43.2%	?	-16.1%	6.4%
CCCn1cc(S(=O)(=O)c2ccc(C)c(C)c2)c(=O)c2cc(F)c(N3CCC(C)CC3)cc21	.	.	.	.	-5.3%	.
COc1ccc2c(c1)c1c(c(=O)n(Cc3ccccc3)c(=O)n1Cc1ccccc1Cl)n2C	.	.	.	.	-0.6%	.
COc1ccccc1NC(=S)NNC(=O)c1ccc(Cl)cc1Cl	11.7%	27.7%	15.8µM*	4.2%	10.7µM*	0.8%
Cc1ccc(NC(=O)N2CCN(c3nnc(C)c4c(C)n(-c5ccc(Cl)cc5)nc34)CC2)c(C)c1	.	.	.	.	-8.1%	.
COc1cc(SC)ccc1C(=O)NCCOc1ccc(Cl)cc1	-0.2%	0.5%	-10.9%	-1.7%	-15.7%	2.5%
O=C(O)c1ccc(/C=N/NC(=O)c2ccc(F)cc2)cc1	-6.0%	1.5%	.	-1.6%	19µM*	.
CCn1c(C(=O)NC2CCC(C)CC2)cc2sccc21 (stereo not given)	3.55µM*	?	.	?	15.1µM*	.
CCC/C=C(\CCC)C(NC(=O)OCC(C)C)c1ccccc1 (stereo not given)	.	.	2.6%	.	.	-1.2%
O=C(CSc1nc(=O)n(Cc2ccco2)c2c1CCC2)Nc1cccc(F)c1	.	.	.	.	-12.7%	.
CNS(=O)(=O)c1cc(-c2nnc(Nc3cc(C)ccc3C)c3ccccc23)ccc1C	.	.	-14.1%	.	-8.3%	.
COc1ccc(NC(=O)CN2C(=O)CCc3cc(S(=O)(=O)N4CCOCC4)ccc32)c(OC)c1	.	.	.	.	-5.0%	.
CN(C)S(=O)(=O)c1cccc(NC(=O)COC(=O)CCSc2ccc(Cl)cc2)c1	-1.9%	1.9%	-4.2%	0.9%	21.3µM*	2.8%
